Test results taken from PubChem BioAssay.

assay: growth suppression of yeast trafficking mutant, preliminary HTS, modulators of trafficking downstream of Golgi apparatus project, 1536-format plate, OD 615 nm (AID 637); conditions: yeast transport mutant growth, absorbance 615 nm, 18 h; stronger effect = higher value; in the data active = inhibition above about 30%; inactive = the rest

inhibition, inactive:
Cc1c(CNCc2cccs2)c(C(=O)O)c(C)n1Cc1ccccc1 0.18%, Cc1ccc(OCC(O)Cn2c(NCCc3ccccc3)nc3c2c(=O)[nH]c(=O)n3C)cc1 (stereo not given) -1.27%, COC(=O)CN(Cc1ccco1)S(=O)(=O)c1ccccc1 -0.91%, CCc1[nH]nc2c1C1(CCN(C(=O)OCc3ccccc3)CC1)C(C#N)=C(N)O2 2.1%, Cc1cc(C(=O)Nc2c(C)n(C)n(-c3ccccc3)c2=O)c(C)o1 4.91%, O=C(NCc1cccs1)c1cc2c(s1)CS(=O)(=O)C2 -1.64%, Cc1cc(C)nc(-n2nc(C)cc2NC(=O)c2ccc(Br)o2)n1 5.27%, CCOc1ncccc1C(=O)Nc1ccc(Cl)cc1 0.49%, COc1cccc(NC(=O)C2C3C=CC4(O3)C2C(=O)N(C(C)C)C4C(=O)NC2CCCCC2C)c1 (stereo not given) -4.92%, CCOC(=O)Cc1csc(NC(=O)CSc2nnc(C3CC3)n2C)n1 -3.82%, COc1ccccc1OCCOCCn1cnc2ccccc2c1=O 0.97%, O=C(CN1C(=O)CC(c2ccco2)Sc2ccccc21)Nc1ccc2c(c1)OCCO2 (stereo not given) -0.16%, CCN1CCc2c(C#N)c(N3CCCCC3)nc(NCc3ccccc3)c2C1 16.6%, Cn1c(=O)c2c(nc(SCC(=O)N3CCCc4ccccc43)n2C)n(C)c1=O -2.73%, Cc1cccc(CC2CC(=O)N(c3ccccc3)C2=O)c1 (stereo not given) -5.9%, CCN(CC)S(=O)(=O)c1cccc(-c2nnc(SCCOc3ccccc3C)o2)c1 8.36%, COC(=O)c1cccc(NC(=O)CN2CCN(Cc3ccccc3)CC2)c1 -0.36%, CN(C)CCC(c1ccc(Br)cc1)c1ccccn1 (stereo not given) -3.5%, CCCn1c(SCC(=O)NC(=O)NCc2ccco2)n[nH]c1=O -3.64%, Cc1ccc(C2=N/C(=C/N3CCOCC3)C(=O)O2)cc1 -7.21%, O=C(NCc1ccco1)c1ccc2c(=O)n(CC3CCCO3)c(=S)[nH]c2c1 (stereo not given) -0.66%, Cc1cc(-c2ccccc2)nnc1NCCN1CCOCC1 -3.17%, CN(C)CCOC(=O)C(c1ccccc1)C1(O)CCCC1 (stereo not given) 2.33%, CCOC(=O)N1CCC(NC(=O)Cn2ncc3c4ccccc4n(C)c3c2=O)CC1 -3.27%, COc1cccc(NC(=O)N(Cc2ccco2)C(C)c2cccs2)c1 (stereo not given) -4.1%, C=CCN=C1SCC(=O)N1S(=O)(=O)c1ccc(C)cc1 1.64%, Cc1ccc(S(=O)(=O)N2CCN(c3nc(C(C)C)c4c(c3C#N)CC(C)(C)OC4)CC2)cc1 -3.09%, O=C(O)Cc1ccc(-c2ccccc2)cc1 5.33%, Cc1ccc2nc(NC(=O)C3CCCN(S(=O)(=O)c4cccc5nonc45)C3)sc2c1 (stereo not given) 1.17%, O=C(NCCCN1CCCC1=O)C1CCN(S(=O)(=O)N2CCOCC2)CC1 -1.45%, CC1CCCC(C)N1CCNC(=O)C1CCN(S(=O)(=O)N2CCCCC2)CC1 (stereo not given) -2.55%, O=C(CSc1nnc(-c2ccccn2)n1Cc1ccccc1)N1CCCC1 -6%, C[C@H](CS)C(=O)N1CCC[C@H]1C(=O)O 2.83%, c1ccc(-c2ccc(-c3ccccn3)nn2)nc1 -0.63%, CS(=O)(=O)N(CC(=O)NCc1ccncc1)Cc1ccc(Cl)cc1 0.81%, O=C(CCn1c(=O)oc2ccccc21)N1CCN(c2ccccc2Cl)CC1 -2%, CC(C)Oc1cc2oc(=O)c3c(c2cc1Cl)CCC3 0.97%, CC(=O)C1=C(NC(=O)c2ccccc2F)C[C@@H]2[C@H]1C2(C)C -3.55%, CCOC(=O)Cn1nnnc1CN(Cc1ccc(OC)cc1)Cc1cc2cc(C)ccc2[nH]c1=O 4.55%, Cc1ccc(CN2C(=O)CCC2C(=O)NCCCN2CCCC(C)C2)cc1 (stereo not given) -3.45%
